Test results reported in PubChem BioAssay (NCATS).
Activity calls are given as the source filed them. Calls follow the shape of the full dose curve.

Experiment: qHTS drug screen for cell cycle checkpoint inhibitors in PARPi-resistant BRCA-mutant ovarian cancer cell lines. (AID 1963452)
Settings: PEO1/OlaR viability, CellTiter-Glo luminescence, 96 h, stronger effect = lower value
From the text: Women's Malignancies Branch, Center for Cancer Research (CCR),
National Cancer Institute (NCI), National Institutes of Health (NIH), Bethesda, MD
Poly (ADP-ribose) polymerase inhibitors (PARPis) have changed the treatment paradigm in breast cancer gene (BRCA) - mutant high-grade serous ovarian carcinoma (HGSC). However, most patients eventually develop resistance to PARPis, highlighting an unmet need for improved therapeutic strategies. Using high-throughput drug screens, we identified ataxia telangiectasia and rad3-related protein/checkpoint kinase 1 (CHK1) pathway inhibitors as cytotoxic and further validated the activity of the CHK1 inhibitor (CHK1i) prexasertib in PARPi-sensitive and -resistant BRCA-mutant HGSC cells and xenograft mouse models. CHK1i monotherapy induced DNA damage, apoptosis, and tumor size reduction. We then conducted a phase 2 study (NCT02203513) of prexasertib in patients with BRCA-mutant HGSC. The treatment was well tolerated but yielded an objective response rate of 6% (1 of 17; one partial response) in patients with previous PARPi treatment. […] BRCA reversion mutation in previously PARPi-treated BRCA-mutant patients was not associated with resistance to CHK1i.
Among others, 1082 oncology drugs, both approved and investigational, were prioritized based on their status in clinical trial development. […] Drugs with average Z-AUC values less than -1.0 in all three cell lines were classified as "hits" resulting in 151 oncology drug hits. The screen also confirmed cross-resistance between olaparib and other PARPis (rucaparib, niraparib, and talazoparib) in PARPi-resistant PEO1/OlaR and PEO4.
[1] G. L. Lin, K. M. Wilson, M. Ceribelli, B. Z. Stanton, P. J. Woo, S. Kreimer, E. Y. Qin, X. Zhang, J. Lennon, S. Nagaraja, P. J. Morris, M. Quezada, S. M. Gillespie, D. Y. Duveau, A. M. Michalowski, P. Shinn, R. Guha, M. Ferrer, C. Klumpp-Thomas, S. Michael, C. McKnight, P. Minhas, Z. Itkin, E. H. Raabe, L. Chen, R. Ghanem, A. C. Geraghty, L. Ni, K. I. Andreasson, N. A. Vitanza, K. E.Warren, C. J. Thomas, M. Monje, Therapeutic strategies for diffuse midline glioma from high-throughput combination drug screening. Sci. Transl. Med. 11, (2019).
[2] T. M. Yamamoto, A. McMellen, Z. L. Watson, J. Aguilera, R. Ferguson, E. Nurmemmedov, T. Thakar, G. L. Moldovan, H. Kim, D. M. Cittelly, A. M. Joglar, E. P. Brennecke, H. Wilson, K. Behbakht, M. J. Sikora, B. G. Bitler, Activation of Wnt signaling promotes olaparib resistant ovarian cancer. Mol. Carcinog. 58, 1770 - 1782 (2019).
PROTOCOL TABLE (as described by Inglese J, Shamu CE and Guy RK. 2007)
SEQUENCE No. (e.g., 1, 2, 3, etc.); […] (e.g., Cells, Incubation, Reagent, etc.); VALUE; DESCRIPTION.
1; Compounds; 20nL; 1536-well white tissue culture-treated plates.
2; Cells; 5 uL; PEO1, PEO4, and PEO1/OlaR cells at 600 cells per well.
3; Incubation; 96 hr; 37C, 95% humidity, 5% CO2.
4; Reagent; 3 uL; CellTiter-Glo (Promega).
5; Incubation; 15 min; room temperature.
6; Detection; Luminescence, PHERAstar (BMG Labtech) plate reader.
NOTES (numbers refer to Sequence numbers above)
1. MIPE 5.0 compounds were acoustically dispensed by Echo Acoustic Liquid Handler (Beckman Coulter Life Sciences). Each compound was plated at an 11-point concentration range with 1:3 dilution. Bortezomib, a proteasome inhibitor (final concentration, 20 uM), was used as a positive.
2. PEO1, PEO4, and PEO1/OlaR were trypsinized and dispensed in 5 uLof growth medium using a Multidrop Combi dispenser at a density of 600 cells per well to allow compounds to be present during the exponential growth phase.
3. Plates were incubated for 96 hours at standard incubator conditions and covered by a stainless steel gasketed lid to prevent evaporation.
4. Three microliters of CellTiter-Glo (Promega) were added to each well.
5. Plates were incubated at room temperature for 15 min with a stainless-steel lid in place.
6. Luminescence readings were taken using PHERAstar (BMG Labtech). […]

[1] = measured here: PEO1 parental Z-AUC

Row | SMILES | Z-AUC | Z-AUC [1] | Z-AUC (measured here: PEO4 Z-AUC)
1 | CCc1cncnc1N1CCN(Cc2nc3ccc(C(F)(F)F)cc3[nH]2)CC1 | -0.0922 (inactive) | -0.164 | 0.451
2 | COc1cc2nccc(Oc3ccc(NC(=O)NC4CC4)c(Cl)c3)c2cc1C(N)=O | -1.2 (inactive) | 0.621 | 0.0753
3 | CC(C)(C)OC(=O)CN(Cc1ccc(Cl)cc1)Cc1ccc([N+](=O)[O-])s1 | 0.709 (inactive) | 0.527 | 0.345
4 | CCc1cc(Nc2nccc(-c3c(-c4ccc(OC)c(C(=O)Nc5c(F)cccc5F)c4)nc4ccccn34)n2)c(OC)cc1N1CCC(N2CCN(S(C)(=O)=O)CC2)CC1 | -0.4 (inactive) | -0.657 | -0.933
5 | CC(C)(N)C(=O)N[C@H](COCc1ccccc1)C(=O)N1CCC2(CC1)CN(S(C)(=O)=O)c1ccccc12 | 1.64 (inactive) | 1.18 | 1.52
6 | COCCNCCCn1c(C(=O)CF)c(-c2ccc(C)cc2)c2c(N)ncnc21 | 0.937 (inactive) | 1.02 | 1.22
7 | CCn1c(-c2nonc2N)nc2cnc(Oc3cccc(NC(=O)c4ccc(OCCN5CCOCC5)cc4)c3)cc21 | 0.926 (inactive) | 0.828 | 0.912
8 | COc1cc2c(cc1OC)CN(CCc1ccc(NC(=O)c3cccc4c(=O)c5cccc(OC)c5[nH]c34)cc1)CC2 | 1.13 (inactive) | 0.952 | 0.963
9 | O=C(C1CC1)N1CC[C@@H](Cn2c(-c3ccc(-c4ccc5occc5c4)cc3)nc3cnccc32)C1 | 0.419 (inactive) | 0.824 | 0.902
10 | C[C@H](NC(=O)Cc1cc(F)cc(F)c1)C(=O)N[C@@H]1C(=O)N(C)c2ccccc2-c2ccccc21 | -0.379 (inactive) | -0.57 | -0.563
11 | CCOc1cc(C(=O)Nc2ccc(Cl)c(-c3nc4ccccc4[nH]3)c2)cc(OCC)c1OCC | -0.941 (inactive) | 0.578 | -0.467
12 | COc1ccc(C2=N[C@H](c3ccc(Cl)cc3)[C@H](c3ccc(Cl)cc3)N2C(=O)N2CCNC(=O)C2)c(OC(C)C)c1 | 0.858 (inactive) | 0.454 | 1.13
13 | Oc1ccc(C2CNCCc3c2cc(O)c(O)c3Cl)cc1 (configuration not stated) | 1.23 (inactive) | 1.1 | 1
14 | CC(C[N+](C)(C)C)OC(N)=O (configuration not stated) | 1.18 (inactive) | 1.37 | 1.64
